Records with an inconclusive call do not appear. A number with no mark means an inactive call. Activity calls are given as the source filed them. Calls follow the shape of the dose curve; as a rule, active = well fitted cell-killing curve with a large enough effect; inconclusive = small, poorly fitted or top-dose-only effect, or effect the other way; inactive = no such curve, though single readings can be large or run the other way.
Potency is read from the fitted curve at half-maximal effect.

The assay is described as follows: Viability qHTS for spleen associated tyrosine kinase inhibitor (SYKi) drug resistant MV4-11 cells (AID 1963824). Also: nearly all actives have a fitted effect of over 35% in size. Conditions: SYKi-resistant MV4-11 viability, CellTiter-Glo, 72 h; series mostly up to 45 µM; viability, % of control: at the top concentration. The essentials: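 SYK-inhibitor-resistant MV4-11 AML cells were seeded at 500 per well onto compound and cultured 72 hours (37 °C, 5% CO2). CellTiter-Glo was then added, and after 10 min at room temperature, luminescence gave viability.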
In the case of `O=C(/C=C/c1ccc(O)cc1)c1ccc(O)cc1O`, the Potency is 11.8 µM (active).
Regarding `C=CC(=O)Nc1cccc(CN2C(=O)N(c3c(Cl)c(OC)cc(OC)c3Cl)Cc3cnc(NCCCCN(CC)CC)nc32)c1`, the Potency was 3.66 µM (active).
Same read-out and setting: with `O=C(O)c1cc(N(Cc2ccc(C3CCCCC3)cc2)C(=O)c2ccc(Oc3ccccc3)cc2)ccc1O` the figure was 16.4 µM (active).
On to `Cc1cccc(-c2[nH]ncc2-c2ccnc3ccccc23)n1`, for which the Potency is 16.4 µM (active).
As for `CC1(C)C=Cc2c(ccc3c2[N+]([O-])=C2C3(O)CC34NC(=O)C5(CCCN5C3=O)CC4C2(C)C)O1` (stereo not given), the “viability, % of control” value is 76.4% [at 17.3 µM].
Consider `COc1cc2c(cc1OC)N1C(=O)C[C@]34C=CCN5CC[C@@H]2[C@@H](CC3)[C@]514`, for which the Potency is 8.05 µM (active).
Still for that read-out and setting: with `C/C=C/[C@@H]1C=C[C@@H]2C[C@H](C)CC[C@H]2[C@]1(C)/C(O)=C1/C(=O)[C@@H](CO)N(C)C1=O` the figure was 16.1 µM (active); with `CCC/C=C/C(=O)O[C@H]1CC(C)(C)CC2[C@@]13[C@H](O)C[C@]1(C)[C@@]2(CCC2[C@@]4(C)CC[C@H](O[C@@H]5O[C@H](C(=O)O)[C@@H](O)[C@H](O[C@@H]6O[C@H](CO)[C@H](O)[C@H](O)[C@H]6O[C@@H]6O[C@@H](C)[C@H](O)[C@@H](O)[C@H]6O[C@@H]6OC[C@](O)(CO)[C@H]6O)[C@H]5O[C@@H]5O[C@H](CO)[C@H](O)[C@H](O)[C@H]5O)C(C)(C)C4CC[C@]21C)O[C@H]3O` (stereo not given in full), 2.75 µM (active).
On the same count and under the same terms, with `COc1cccc(CN(C(=O)CC(C)(C)C)C2CC(C(=O)N3CCNCC3)N(Cc3ccc4c(c3)OCO4)C2)c1` (stereo not given) the figure was 16.4 µM (active).
With `COc1ccccc1-n1c(SCC(=O)Nc2nc3ccc(C)cc3s2)nc2c(c1=O)SCC2`, the “viability, % of control” value is 83.7% [at 17.3 µM].
As for `CC1OC2OC3C(OCC(O)C3O)OC(=O)C34CCC(C)(C)CC3C3=CCC5C6(C)CC(O)C(OC7OC(CO)C(O)C(O)C7OC7OCC(OC(=O)CC(C)(O)CC(=O)OC1C(OC1OCC(O)C(O)C1O)C2O)C(O)C7O)C(C)(CO)C6CCC5(C)C3(C)CC4O` (stereo not given), the Potency was 1.78 µM (active).
For `CC(=O)OC1CC(=O)C2(C)C3CC4=C(OC(C)CC4=O)OC3(C)CCC2C1(C)C` (stereo not given), the “viability, % of control” value is 86.5% [at 17.3 µM].
With `C=C[C@@]1(C)CCC2=C([C@H]1OC(C)=O)[C@H](OC(C)=O)CC1[C@](C)(C(=O)OC)CC[C@H](OC(C)=O)[C@]21C` (stereo not given in full), the “viability, % of control” value is 67.8% [at 17.3 µM].
In the case of `Nc1ncnc2n[nH]c(Nc3ccc(F)cc3)c12`, the Potency is 6.51 µM (active).
Same read-out and setting: under `CCNC(=O)Nc1ccc(-c2nc3c(c(N4CCOCC4C)n2)CCN(C2COC2)C3)cc1` (stereo not given) stands 1.16 µM (active).

Source of the values: PubChem BioAssay (NCATS).
